Laboratory results published in PubChem BioAssay AID2417 (National Center for Advancing Translational Sciences (NCATS), 2010).
About 4,300 (3.1%) of roughly 140,000 compounds were called active. Not shown: some 21% with an inconclusive outcome.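 The calls were made as follows: active = readout at or below -70, meaning at least 70% loss of cells showing the perinucleolar compartment, a nuclear body marking cancer cells; inconclusive = readout between -30 and a set limit; inactive = the rest.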 What follows is part of a selection rich in actives, with near analogues and random picks from the rest.

test: High Content Assay for Compounds that inhibit the Assembly of the Perinucleolar Compartment; conditions: PC3M PTB-GFP, PNC prevalence imaging, 16 h; at 10 µM; hits give low values;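 also: plate controls were DMSO wells for no effect and camptothecin positive control wells for full effect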
In short: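 Read-out is percentage of cells bearing a perinucleolar compartment, from automated 20x imaging of fixed, Hoechst-stained PC3M PTB-GFP cells. Cells were seeded 4 h, then exposed 16 h to compound (23 nl of library stock) in duplicate plates.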

Structure (SMILES)	activity change (PNC), negative = inhibition
COc1ccc(/C=C/C(=O)OCC(=O)Nc2cccc(Oc3ccccc3)c2)c(OC)c1	25.2% (inactive)
COCCn1c(=O)[nH]c2cc(C(=O)NCc3cccnc3)ccc2c1=O	-86.1% (active)
O=C(Cc1cc(=O)[nH][nH]1)N/N=C/c1ccccc1[N+](=O)[O-]	-21.2% (inactive)
COc1ccc(OCC(=O)N2CCOCC2)cc1	-29.5% (inactive)
COC(=O)c1ccc2c(c1)S(=O)(=O)NC(=NCCCN1CCOCC1)S2	-119% (active)
O=C(OCN1C(=O)c2ccccc2C1=O)/C(=C\c1ccco1)NC(=O)c1ccccc1	73.8% (inactive)
CCOC(=O)C(C)Sc1nnc(CSc2nc3nc(C)cc(C)n3n2)o1 (centres undefined)	-12% (inactive)
COc1ccccc1Nc1ncc(C(C)=O)c(C)n1	9.62% (inactive)
Nc1nc(SCC(=O)NN(c2ccccc2)c2ccccc2)n[nH]1	8.76% (inactive)
CCN(CC)CCn1c(/N=C/c2cc(Br)ccc2O)nc2ccccc21	21.6% (inactive)
CCOC(=O)c1cc2n(c1N)-c1ccccc1C2=O	32% (inactive)
O=C(CSc1ncnc2scc(-c3ccccc3)c12)NCc1ccc2c(c1)OCO2	40.3% (inactive)
Cc1ccc(N(CC(=O)Nc2cccc(N(C)S(C)(=O)=O)c2)S(C)(=O)=O)cc1	24.2% (inactive)
COc1ccc(S(=O)(=O)N2CCN(C(=O)c3cccs3)CC2)cc1OC	-15.3% (inactive)
CC(=O)c1ccc(NC(=O)N[C@@H](Cc2ccccc2)C(=O)O)cc1	64.7% (inactive)
Cn1c(=O)[nH]c(=O)c2c1nc(NCCCn1ccnc1)n2Cc1cccc(Br)c1	-100% (active)
CC(=O)c1ccc(NC(=O)Nc2ccc([N+](=O)[O-])cc2C)cc1	-13% (inactive)
O=C(CNC(=O)Cc1ccccc1)NCC(=O)OCC(=O)c1ccccc1Cl	90.5% (inactive)
O=C(COc1ncnc2c(Cl)cc(Cl)cc12)N1CCN(S(=O)(=O)c2ccccc2)CC1	25.7% (inactive)
CCCCC(CC(C)O)c1n[nH]c(=S)n1-c1ccccc1 (centres undefined)	4.51% (inactive)
CC(=O)N/C(=C/c1ccc(Cl)cc1)C(=O)NCCc1c[nH]c2ccccc12	19.3% (inactive)
CCOC(=O)CNC(=O)CSc1nnnn1-c1cc(C)ccc1C	-8.66% (inactive)
O=C(CCN1C(=O)C2C3C=CC(C3)C2C1=O)Nc1ccccc1F (centres undefined)	25% (inactive)
CCCC/S(C)=N/S(=O)(=O)c1ccc(C)cc1 (centres undefined)	24.9% (inactive)

Structure (SMILES)	activity change (PNC), negative = inhibition
COC(=O)c1cnn2c(C(F)(F)F)cc(-c3ccco3)nc12	48.3% (inactive)
C/C(=N/NS(=O)(=O)c1ccccc1)c1ccc(NC(=O)C(F)(F)F)cc1	8.62% (inactive)
Cc1ccc(Nc2cc(C)nc3c(C)ccc([N+](=O)[O-])c23)cc1	23% (inactive)
CCOC(=O)Cc1csc(SCC(=O)NC(C)C23CC4CC(CC(C4)C2)C3)n1 (centres undefined)	20% (inactive)
COc1ccc(S(=O)(=O)Nc2ccc3oc(C)c(C(C)=O)c3c2)cc1	56.6% (inactive)
C/C(CC(=O)Nc1cccc(F)c1)=N\NC(=O)C(=O)NC1CCCCC1	0.469% (inactive)
COCC(C)n1c(SCc2ccc(C(=O)OC)o2)nc2ccccc2c1=O (centres undefined)	1.64% (inactive)
COc1ccc(NS(=O)(=O)c2cc(NC(=O)/C=C/c3cc(OC)c(OC)c(OC)c3)ccc2N2CCCCC2)cc1	-0.688% (inactive)
Cc1cccc(C(=O)NC(=S)N2CCN(c3ccc([N+](=O)[O-])cc3)CC2)c1	8.71% (inactive)
COc1ccc(N(C(=O)c2ccc(C)cc2)S(=O)(=O)c2cccs2)cc1	19.1% (inactive)
COc1ccc(/C=C/C(=O)OCC(=O)NCc2cccs2)cc1OC	-1.51% (inactive)
COc1ccc(NC(=O)CN2CCN(S(=O)(=O)c3ccc(F)cc3)CC2)cc1Cl	-123% (active)
CCCOc1ccccc1C1CC(=O)Nc2cc3c(cc21)OCO3 (centres undefined)	-92% (active)
CCOC(=O)c1c(NC(=O)c2ccc(N3CCOCC3)c([N+](=O)[O-])c2)sc(C)c1C	28.7% (inactive)
Cc1ccc(C(=O)C(=S)N2CCOCC2)cc1	-3.45% (inactive)
N#C/C(C(=O)N1CCOCC1)=C1/SC(Cc2ccc(F)cc2)C(=O)N1c1ccccc1 (centres undefined)	2.9% (inactive)
Nc1nc(SCC(=O)NNc2c(Cl)cc(Cl)cc2Cl)n[nH]1	21.1% (inactive)
COC(=O)c1ccc(NC(=O)CSc2nnc(-c3ccncc3)n2C)cc1	-12.9% (inactive)
O=C(/C=C/c1cnc2ccccc2n1)NC1CCCCCC1	-24.3% (inactive)
COc1ccc(C)cc1NC(=O)C(Sc1ccccc1)c1ccccc1 (centres undefined)	-2.98% (inactive)
COC(=O)c1cc(C(=O)OC)cc(N2C(=O)CC(N3CCN(c4ccccc4)CC3)C2=O)c1 (centres undefined)	-94.7% (active)
CCCSC(=S)NC1CCS(=O)(=O)C1 (centres undefined)	-6.42% (inactive)
CCOC(=O)c1c(C)[nH]c2c1-c1ccccc1C(=O)C2=O	-124% (active)
O=C(Nc1cccc2cccnc12)c1cccc(N2C(=O)CCC2=O)c1	-100% (active)

Structure (SMILES)	activity change (PNC), negative = inhibition
COc1ccccc1Nc1nc(N)nc(CN(C)C2CCCCC2)n1	-29.7% (inactive)
COc1ccc(C2CC(c3cccs3)=NN2C(=O)COC(=O)c2cc3ccccc3cc2O)cc1OC (centres undefined)	-16.9% (inactive)
CCOC(=O)C(C)Sc1nc2ccccc2c(=O)n1CC1CCCCC1 (centres undefined)	0.699% (inactive)
O=C(NC(=O)N1CCOCC1)c1ccccc1	6.63% (inactive)
COC(=O)C1=CN(C)C=C(C(=O)OC)C1c1ccc(Cl)cc1Cl	-80.4% (active)
CCOC(=O)C1CCN(C(=O)CSc2cc(=O)n(C)c3ccccc23)CC1	0.103% (inactive)
CNS(=O)(=O)c1ccc(N2CCCC2=O)c([N+](=O)[O-])c1	-24.4% (inactive)
CC(C)(C)n1nnc(CCc2nnn(C(C)(C)C)n2)n1	-91.9% (active)
CCCCN(CC)C(=O)c1ccc2c(c1)OCO2	21.9% (inactive)
CC(=O)CCC(=O)c1ccc2ccccc2c1	36.3% (inactive)
Cc1cccc(C(=O)OCC(=O)Nc2sc3c(c2C#N)CCC3)c1	5.52% (inactive)
O=C1OC(OC(=O)c2ccccc2Br)C(N2CCOCC2)=C1Cl (centres undefined)	84.2% (inactive)
CC1Cc2ccccc2N1C(=O)Cn1cnc2ccccc2c1=O (centres undefined)	-80.4% (active)
O=C(CN1CCN(c2ccc(O)cc2)CC1)Nc1cc(S(=O)(=O)N2CCOCC2)ccc1Cl	32% (inactive)
Cc1ccc(Cn2c(NC(=O)c3ccco3)nc3ccccc32)cc1	2.65% (inactive)
CCCCN(CC)C(=S)Nc1ccc2nc3n(c(=O)c2c1)CCCCC3	41.2% (inactive)
COc1ccc(C2SCCN2S(=O)(=O)c2ccccc2)cc1OC (centres undefined)	-9.05% (inactive)
Cc1ccc(S(=O)(=O)NCC(=O)N2CCN(c3ccccn3)CC2)cc1	-10% (inactive)
COc1ccc(/C=N/NC(=O)c2ccccc2)cc1OS(=O)(=O)c1ccccc1	45.9% (inactive)
Cc1ccc(CC(=O)Nc2ccc(OC(F)F)c(Cl)c2)cc1C	5.84% (inactive)
COc1ccc(C(=O)COC(=O)COc2ccc(C)c(C)c2)cc1	-83.5% (active)
CC1Cc2nc(SCC(=O)Nc3ccccc3F)n(C)c(=O)c2S1 (centres undefined)	-100% (active)
Cc1noc(NS(=O)(=O)c2ccc(NC(=O)C34CCC(CC3)C4)cc2)c1C	-120% (active)
COc1ccc(-c2nc(SCC(=O)N3CCOCC3)n[nH]2)cc1	-17.8% (inactive)

Structure (SMILES)	activity change (PNC), negative = inhibition
C/C(=N\NC(=O)Cc1ccc(Cl)cc1)c1ccccn1	-18.2% (inactive)
O=C(CN1C2=NCCN2c2ccccc21)c1cccs1	-2.86% (inactive)
CCOC(=O)c1c(NC(=O)c2ccc(Br)o2)sc2c1CCCC2	2.82% (inactive)
O=C(CC1NCCNC1=O)Nc1cc(Cl)cc(Cl)c1 (centres undefined)	29.9% (inactive)
CCc1nnc(NC(=O)CCN(c2ccc(C)cc2)S(=O)(=O)c2ccccc2)s1	2.13% (inactive)
COc1ccc(NC(=O)c2ccccc2[N+](=O)[O-])cc1OC	40.9% (inactive)
O=C(NCc1cccnc1)c1cn(-c2ccccc2)nc1-c1cccs1	-139% (active)
CCCCCCCCCOC1OC(CO)C(O)C(O)C1NC(C)=O (centres undefined)	-8.39% (inactive)
CCNS(=O)(=O)c1ccc(NC(=O)Nc2cccc(C(F)(F)F)c2)cc1	-8.69% (inactive)
O=C(CSCc1ccc(Cl)cc1)N1CCN(Cc2ccc3c(c2)OCO3)CC1	-86.5% (active)
COC(=O)/C(C#N)=C/c1occc1C	11.3% (inactive)
Cc1cc(C)c2c(c1)cc(C)c1nnc(SCC(=O)Nc3cc(C)on3)n12	-88.4% (active)
COc1cc(OC)cc(-c2nc3ccccc3c(=O)n2NC(=O)c2cccnc2Cl)c1	-30% (inactive)
COc1ccc(CNC(=O)CCCn2nc(C)c([N+](=O)[O-])c2C)cc1	1.72% (inactive)
CC(=O)Nc1cccc(/C(C)=N/NC(=O)c2c(-c3ccccc3Cl)noc2C)c1	-109% (active)
Cc1cccc(C)c1NC(=O)C(c1ccccc1)N1CC(=O)Nc2ccccc21 (centres undefined)	43.2% (inactive)
COc1cc(NC(=O)c2ccccc2NS(=O)(=O)c2ccc(Cl)s2)cc(OC)c1	-4.27% (inactive)
CCOCc1nnc(NC(=O)CSc2ccc(C)cc2)s1	-89.8% (active)
COc1ccccc1-c1nnc(SCC(=O)Nc2cc(C)on2)o1	-4.25% (inactive)
CCOC(=O)CSc1nnc(NC(=O)c2cccc(S(=O)(=O)N3CCCCC3)c2)s1	19.2% (inactive)
CSc1cccc(NC(=O)CSc2ccccc2)c1	1.35% (inactive)
CCCCn1c(SCC(=O)N2CCC(C(=O)OCC)CC2)nc2cc(S(N)(=O)=O)ccc21	-100% (active)
